According to PubChem BioAssay AID1159580 (chemical genetic matrix, 2015):
The whole screen tested about 5,500 compounds, of which about 2,000 (36%) were called active. Not shown: some 18% with an inconclusive outcome. No stated cut-off is given here; in the data, active means normalized growth mostly below about 0.91 (no sharp cut-off); inconclusive means no clear call, values can overlap the other calls; inactive means mostly above about 0.92. The list shows a part of the results.

Assay: chemical genetic growth profiling, strain panel (AID 1159580);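 further: tested at 20 µM; growth read once vehicle control cultures reached saturation at 30 °C; 1 = growth at the plate median or of vehicle wells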
Conditions: S. cerevisiae deletion strains, growth OD

Measured: normalized growth

COc1ccc(-c2cc(=O)c3c(OC)cccc3o2)cc1
inactive: locus YBR021W, strain FUR4, stronger effect = lower value 0.978 | locus YBR229C, strain ROT2, stronger effect = lower value 1.04 | locus YCL029C, strain bik1, stronger effect = lower value 1.05 | locus YDL035C, strain GPR1, stronger effect = lower value 1.03 | locus YDL074C, strain BRE1, stronger effect = lower value 1.09 | locus YDL101C, strain DUN1, stronger effect = lower value 1.03 | locus YDL185W, strain tfp1, stronger effect = lower value 1.02 | locus YDL192W, strain arf1, stronger effect = lower value 1.06 | locus YDR101C, strain arx1, stronger effect = lower value 1.01 | locus YDR162C, strain NBP2, stronger effect = lower value 1.05 | locus YDR318W, strain mcm21, stronger effect = lower value 1.03 | locus YDR388W, stronger effect = lower value 1.04 | locus YDR502C, strain sam2, stronger effect = lower value 1.01 | locus YER110C, stronger effect = lower value 1.02 | locus YER155C, strain BEM2, stronger effect = lower value 1.03 | locus YER167W, strain BCK2, stronger effect = lower value 1.04 | locus YGL078C, strain dbp3, stronger effect = lower value 0.944 | locus YGL086W, strain mad1, stronger effect = lower value 1.01 | locus YGL248W, strain PDE1, stronger effect = lower value 1.05 | locus YGR135W, strain pre9, stronger effect = lower value 1 | locus YGR252W, strain gcn5, stronger effect = lower value 0.89 | locus YHR079C, strain IRE1 (second series), stronger effect = lower value 1.02 | locus YHR094C, strain hxt1, stronger effect = lower value 1.01 | locus YHR129C, strain ARP1, stronger effect = lower value 1.06 | locus YHR200W, strain rpn10, stronger effect = lower value 1.04 | locus YIL066C, strain RNR3, stronger effect = lower value 1.06 | locus YIL073C, strain SPO22, stronger effect = lower value 1.11 | locus YIL125W, strain kgd1, stronger effect = lower value 1.04 | locus YIR030C, strain dcg1, stronger effect = lower value 1.05 | locus YJL095W, strain BCK1, stronger effect = lower value 1.1 | locus YJL134W, strain LCB3, stronger effect = lower value 1.04 | locus YJL168C, strain set2, stronger effect = lower value 1.03 | locus YJL187C, strain SWE1 (second series), stronger effect = lower value 1.03 | locus YJR043C, strain POL32, stronger effect = lower value 1.04 | locus YJR075W, strain HOC1, stronger effect = lower value 1.06 | locus YKL009W, strain mrt4, stronger effect = lower value 0.911 | locus YKL068W, stronger effect = lower value 1.02 | locus YKL085W, strain MDH1 (second series), stronger effect = lower value 1.04 | locus YKL085W, strain MDH1, stronger effect = lower value 1.04 | locus YKR001C, strain vps1, stronger effect = lower value 1.09 | locus YLR039C, strain RIC1, stronger effect = lower value 1.28 | locus YLR058C, strain SHM2, stronger effect = lower value 1.03 | locus YLR102C, strain apc9, stronger effect = lower value 1.02 | locus YLR262C, strain YPT6, stronger effect = lower value 1.21 | locus YLR268W, strain sec22, stronger effect = lower value 1.02 | locus YLR371W, strain rom2, stronger effect = lower value 1.06 | locus YLR418C, strain cdc73, stronger effect = lower value 1.12 | locus YML016C, strain PPZ1, stronger effect = lower value 1.05 | locus YML032C, strain rad52, stronger effect = lower value 0.998 | locus YML124C, strain tub3, stronger effect = lower value 1.03 | locus YMR078C, strain ctf18, stronger effect = lower value 1.03 | locus YMR223W, strain ubp8, stronger effect = lower value 1.01 | locus YMR307W, strain GAS1, stronger effect = lower value 1.22 | locus YNL067W, strain RPL9B, stronger effect = lower value 1.04 | locus YNL153C, strain GIM3, stronger effect = lower value 1.02 | locus YNL233W, strain BNI4, stronger effect = lower value 1.08 | locus YNL250W, strain rad50, stronger effect = lower value 1.05 | locus YNL271C, strain bni1, stronger effect = lower value 1.04 | locus YNL298W, strain CLA4, stronger effect = lower value 0.98 | locus YNL307C, strain MCK1, stronger effect = lower value 1.03 | locus YNL322C, strain KRE1, stronger effect = lower value 1.04 | locus YNR052C, strain pop2, stronger effect = lower value 1.01 | locus YOL006C, strain TOP1, stronger effect = lower value 1.25 | locus YOL012C, strain htz1 1.26 | locus YOL147C, strain pex11, stronger effect = lower value 1.03 | locus YOR061W, strain CKA2, stronger effect = lower value 1.05 | locus YOR069W, strain VPS5, stronger effect = lower value 1.04 | locus YOR136W, strain idh2, stronger effect = lower value 1.03 | locus YOR144C, strain elg1, stronger effect = lower value 1.01 | locus YOR184W, strain ser1, stronger effect = lower value 1.01 | locus YOR316C, strain cot1, stronger effect = lower value 1.02 | locus YPR119W, strain clb2, stronger effect = lower value 1.05 | locus YPR141C, strain kar3, stronger effect = lower value 1.05 | locus YPR163C, strain tif3, stronger effect = lower value 1.02 | locus YPR167C, strain met16, stronger effect = lower value 1.02 | strain wtn01, stronger effect = lower value 1.01
